The nature of experiment [1]: ATG_CRE_CIS: Attagene CIS-FACTORIAL HepG2 Assay for human cAMP Responsive Element (CRE) binding protein 3 (AID 2282926). The following applies: HepG2 CRE cis-reporter, Attagene multiplexed mRNA; actives raise or lower the signal. The gist of the method:
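Liver-derived HepG2, transfected with a CRE-containing reporter panel, exposed 24 h; transcript levels sized and quantified by capillary electrophoresis of labelled amplicons; signal changes either way referenced to vehicle.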

The target of experiment [2] is CCAAT/enhancer-binding protein beta (Homo sapiens) (UniProt P17676). In words: ATG_C_EBP_CIS: Attagene CIS-FACTORIAL HepG2 Assay for human CCAAT/Enhancer Binding Protein (C/EBP) beta (AID 2282927). The following applies: HepG2 Attagene cis-factorial transcription factor reporter; actives raise or lower the signal. The gist of the method: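 Changes in reporter mRNA, rather than exogenous chimeric receptor activity, reflect native C/EBP signalling in transfected HepG2 cells dosed for 24 h; transcripts are detected by RT-PCR and capillary electrophoresis.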

The nature of experiment [3]: ATG_CMV_CIS: Attagene CIS-FACTORIAL HepG2 Assay for human CMV (Internal Marker) (AID 2282928).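 Also: endpoint acts as a background internal control marker rather than a target.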 The following applies: HepG2 CMV promoter reporter, transcription factor profiling; actives raise or lower the signal. The gist of the method: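 24 h chemical treatment, HepG2 with transient multi-reporter transfection; RNA → oligo(dT) RT → PCR → 6-FAM extension → HpaI digest → CE fluorescence. Bidirectional fit, DMSO negative control.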

Experiment [4] can be described thus: ATG_DR4_LXR_CIS: Attagene CIS-FACTORIAL HepG2 Assay for human Liver X Receptor (LXR), DR4 submotif (AID 2282929). The following applies: HepG2 Attagene DR4 cis-reporter, mRNA transcription; actives raise or lower the signal. The procedure, abridged:
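Fluorescence intensity of labelled reporter cDNA fragments, separated by capillary electrophoresis, gives the signal. HepG2 cells bearing cis-regulated reporter constructs were treated 24 h; activity fitted bidirectionally relative to DMSO negative control.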

Experiment [5] has as its target Aryl hydrocarbon receptor (Homo sapiens) (UniProt P35869). The experiment can be described thus: ATG_Ahr_CIS: Attagene CIS-FACTORIAL HepG2 Assay for human Aryl Hydrocarbon Receptor (Ahr) (AID 2282930). The following applies: HepG2 AhR cis-factorial reporter transcription; actives raise or lower the signal. The procedure, abridged:
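HepG2, transient MRTU (cis) transfection, 24 h exposure. RNA → cDNA → PCR → 6-FAM primer extension → HpaI 2 h 37 C → CE. Fit: bidirectional, DMSO baseline.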

The nature of experiment [6]: ATG_AP_1_CIS: Attagene CIS-FACTORIAL HepG2 Assay for human Activator Protein 1 (AP-1) (AID 2282931). The following applies: HepG2 Attagene cis-factorial AP-1 reporter mRNA; actives raise or lower the signal. The procedure, abridged: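 Multiplexed HepG2 reporter assay, 24 h dosing. mRNA induction detected by RT-PCR plus capillary electrophoresis. Activity fitted in both directions against DMSO.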

Experiment [7] in a line: ATG_AP_2_CIS: Attagene CIS-FACTORIAL HepG2 Assay for human Activator Protein 2 (AP-2) (AID 2282932). The following applies: HepG2 AP-2 cis-reporter, Attagene transcription factor profiling; actives raise or lower the signal. The gist of the method: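 Transiently transfected HepG2 cells are exposed to chemical for 24 h. Reporter transcripts are then measured as fluorescence following RT-PCR and capillary separation, and gain- or loss-of-signal is fitted relative to DMSO.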

Experiment [8] can be described thus: ATG_BRE_CIS: Attagene CIS-FACTORIAL HepG2 Assay for human Bone Morphogenetic Protein (BMP) Response Element (BRE) (AID 2282933). The following applies: HepG2 BMP response element reporter, Attagene transcription factor profiling; actives raise or lower the signal. The procedure, abridged:
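Gain- or loss-of-signal was derived by bidirectional fitting against DMSO controls. The signal came from reporter mRNA, measured by RT-PCR and capillary electrophoresis, in HepG2 cells transiently carrying multiple reporter units and dosed for 24 h.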

Experiment [9] is described as follows: ATG_E_Box_CIS: Attagene CIS-FACTORIAL HepG2 Assay for human Enhancer Box (E-box) (AID 2282936). The following applies: HepG2 E-box cis-reporter transcription, actives raise or lower the signal. The gist of the method:
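Fluorescent reporter fragments separated by capillary electrophoresis gave the signal; mRNA came from HepG2 cells transfected with cis-element reporters and treated 24 h. Curves fitted bidirectionally relative to DMSO controls.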

Experiment [10] is described as follows: ATG_M_61_CIS: Attagene CIS-FACTORIAL HepG2 Assay for M61 Transcription Factor (Internal Marker) (AID 2282937). The following applies: HepG2 Attagene CIS-FACTORIAL M61 internal marker reporter; actives raise or lower the signal. The procedure, abridged: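 Endogenous transcription factor activity in HepG2 is read through transiently transfected cis-element reporter units. After 24 h dosing, RNA undergoes reverse transcription, PCR and primer extension with 6-FAM before capillary electrophoresis; DMSO-referenced bidirectional fit.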

A short description of experiment [11]: ATG_EGR_CIS: Attagene CIS-FACTORIAL HepG2 Assay for human Early Growth Response 1 (EGR1) (AID 2282938). The following applies: HepG2 Attagene CIS-FACTORIAL EGR reporter mRNA; actives raise or lower the signal. The gist of the method:
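Activity is taken as induction or loss of reporter mRNA versus DMSO, fitted bidirectionally. Transcripts from cis-regulated reporter units in transiently transfected HepG2 were measured after 24 h by RT-PCR with capillary electrophoresis.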

Experiment [12] is described as follows: ATG_M_19_CIS: Attagene CIS-FACTORIAL HepG2 Assay for M19 Transcription Factor (Internal Marker) (AID 2282939). The following applies: HepG2 Attagene CIS-FACTORIAL M19 internal marker reporter; actives raise or lower the signal. The procedure, abridged: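 Following a 24 h exposure, RNA from transfected HepG2 cells was reverse-transcribed, PCR-amplified with reporter-specific primers, end-labelled with 6-FAM and HpaI-digested before capillary separation. Values represent gain or loss versus DMSO.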

The nature of experiment [13]: ATG_GATA_CIS: Attagene CIS-FACTORIAL HepG2 Assay for human GATA Binding Protein (AID 2282944). The following applies: HepG2 GATA cis-element reporter, Attagene multiplex mRNA; actives raise or lower the signal. The procedure, abridged:
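DMSO serves as negative control and baseline for bidirectional fitting of reporter mRNA changes. HepG2 cells bearing transiently transfected cis-promoter reporters were exposed 24 h; transcripts detected via RT-PCR and capillary electrophoresis.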

Experiment [14] can be described thus: ATG_GLI_CIS: Attagene CIS-FACTORIAL HepG2 Assay for human Zinc Finger Protein GLI1 (AID 2282945). The following applies: HepG2, Attagene cis-factorial reporter mRNA, GLI element; actives raise or lower the signal. The procedure, abridged: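 Bidirectional curve fits relative to DMSO, using reporter mRNA levels from RT-PCR plus capillary electrophoresis. Cells were HepG2 transiently carrying cis-regulated reporter constructs, harvested 24 h after dosing.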

The target in experiment [15] is Bile acid receptor (Homo sapiens) (UniProt Q96RI1). In words: ATG_IR1_CIS: Attagene CIS-FACTORIAL HepG2 Assay for human Nuclear Receptor Subfamily 1 Group H Member 4 (NR1H4), IR1 submotif (AID 2282946). The following applies: IR1 reporter transcription, actives raise or lower the signal. The gist of the method: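 HepG2 cells transiently transfected with multiplexed cis-element reporter units read endogenous transcription factor activity. After 24 h compound exposure, reporter mRNA was quantified by RT-PCR, fluorescent labelling, HpaI digestion and capillary electrophoresis; bidirectional fitting versus DMSO baseline.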

The target of experiment [16] is Retinoic acid receptor alpha (Homo sapiens) (UniProt P10276). In words: ATG_DR5_RAR_CIS: Attagene CIS-FACTORIAL HepG2 Assay for human Retinoic Acid Receptor Alpha (RARE), DR5 submotif (AID 2282934). The following applies: HepG2 Attagene cis-factorial RARE DR5 reporter, mRNA; actives raise or lower the signal. The gist of the method:
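HepG2, transient cis-reporter transfection, 24 h exposure. mRNA readout: RT-PCR, FAM label, HpaI cut, capillary electrophoresis. DMSO baseline, gain/loss fitting.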

Experiment [17] addresses Transcription factor E2F1 (Homo sapiens) (UniProt Q01094). In words: ATG_E2F_CIS: Attagene CIS-FACTORIAL HepG2 Assay for human E2F Transcription Factor 1 (AID 2282935). The following applies: HepG2 Attagene cis-reporter, E2F reporter RNA transcripts; actives raise or lower the signal. The procedure, abridged: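 Fluorescent RT-PCR products, digested with HpaI for 2 h at 37 C, are separated by capillary electrophoresis. Source RNA comes from transfected HepG2 cultures treated for 24 h.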

Experiment [18] in a line: ATG_Ets_CIS: Attagene CIS-FACTORIAL HepG2 Assay for human Erythroblast Transformation Specific (ETS) (AID 2282941). The following applies: HepG2 ETS cis-reporter transcription, actives raise or lower the signal. The gist of the method: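 Cis-regulated reporter mRNA induction in HepG2 (transient transfection), 24 h exposure, RT-PCR plus capillary electrophoresis detection; DMSO serves as negative control and baseline.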

The target of experiment [19] is Hepatocyte nuclear factor 3-beta (Homo sapiens) (UniProt Q9Y261). In words: ATG_FoxA2_CIS: Attagene CIS-FACTORIAL HepG2 Assay for human Forkhead box A2 (FOXA2) (AID 2282942). The following applies: HepG2 cis-reporter transcription factor activity, 24 h; actives raise or lower the signal. The gist of the method: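 Reporter transcript induction is measured by fluorescence after capillary electrophoresis of RT-PCR products from HepG2 cells exposed 24 h. Cis-regulated reporter units report endogenous factor activity; curves fitted both directions against DMSO.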

Experiment [20] can be described thus: ATG_FoxO_CIS: Attagene CIS-FACTORIAL HepG2 Assay for human Forkhead box O (FoxO) (AID 2282943). The following applies: HepG2 Attagene cis-reporter, FoxO element, mRNA; actives raise or lower the signal. The gist of the method:
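Human hepatoma HepG2 cells carry transiently introduced reporter transcription units controlled by cis promoter elements. Chemical treatment lasted 24 h, and mRNA signal was compared with DMSO.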

Molecules are shown by their SMILES. Calls of active or inactive are those of the source. The calls were made as follows: active = hit-call score of the fitted dose curve at least 0.9, where 1 is the maximum; inactive = score below 0.9.

Aryl hydrocarbon receptor (Homo sapiens), sequence (P35869 whole entry, looked up): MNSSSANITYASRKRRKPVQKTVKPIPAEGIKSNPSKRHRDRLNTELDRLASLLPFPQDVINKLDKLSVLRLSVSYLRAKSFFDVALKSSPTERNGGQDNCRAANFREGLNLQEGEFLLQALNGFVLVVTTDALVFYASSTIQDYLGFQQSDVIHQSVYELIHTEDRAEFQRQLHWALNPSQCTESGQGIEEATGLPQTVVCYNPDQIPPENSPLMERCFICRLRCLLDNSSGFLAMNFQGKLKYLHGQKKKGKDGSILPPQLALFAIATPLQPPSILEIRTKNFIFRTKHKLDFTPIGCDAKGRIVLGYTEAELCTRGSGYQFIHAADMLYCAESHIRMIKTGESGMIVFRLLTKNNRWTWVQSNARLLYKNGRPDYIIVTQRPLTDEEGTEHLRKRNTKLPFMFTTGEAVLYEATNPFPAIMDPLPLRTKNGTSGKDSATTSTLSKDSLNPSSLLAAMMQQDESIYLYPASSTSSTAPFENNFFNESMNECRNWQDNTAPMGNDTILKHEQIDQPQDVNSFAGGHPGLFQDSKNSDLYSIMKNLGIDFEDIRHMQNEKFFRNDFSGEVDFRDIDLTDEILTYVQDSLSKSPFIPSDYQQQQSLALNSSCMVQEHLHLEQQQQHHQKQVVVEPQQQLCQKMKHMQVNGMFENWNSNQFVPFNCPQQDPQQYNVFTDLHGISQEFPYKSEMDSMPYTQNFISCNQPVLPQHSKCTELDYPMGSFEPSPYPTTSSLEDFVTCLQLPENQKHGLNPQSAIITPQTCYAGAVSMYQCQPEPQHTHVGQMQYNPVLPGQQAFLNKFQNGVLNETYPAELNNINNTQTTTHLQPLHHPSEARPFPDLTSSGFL
Hepatocyte nuclear factor 3-beta (Homo sapiens), sequence (Q9Y261 whole entry, looked up): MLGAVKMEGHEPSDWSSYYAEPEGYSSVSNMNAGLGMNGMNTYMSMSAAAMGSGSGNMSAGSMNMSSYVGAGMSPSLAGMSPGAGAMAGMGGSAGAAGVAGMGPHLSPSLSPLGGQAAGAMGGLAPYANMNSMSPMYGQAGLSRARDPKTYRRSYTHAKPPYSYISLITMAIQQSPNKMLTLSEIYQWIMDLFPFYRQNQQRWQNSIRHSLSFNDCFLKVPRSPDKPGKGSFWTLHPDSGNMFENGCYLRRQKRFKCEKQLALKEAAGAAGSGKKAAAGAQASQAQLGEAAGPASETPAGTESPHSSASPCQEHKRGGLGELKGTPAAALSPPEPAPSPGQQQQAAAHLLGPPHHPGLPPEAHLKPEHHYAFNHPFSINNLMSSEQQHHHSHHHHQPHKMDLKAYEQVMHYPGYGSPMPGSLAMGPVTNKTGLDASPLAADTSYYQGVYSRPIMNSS
Transcription factor E2F1 (Homo sapiens), sequence (Q01094 whole entry, looked up): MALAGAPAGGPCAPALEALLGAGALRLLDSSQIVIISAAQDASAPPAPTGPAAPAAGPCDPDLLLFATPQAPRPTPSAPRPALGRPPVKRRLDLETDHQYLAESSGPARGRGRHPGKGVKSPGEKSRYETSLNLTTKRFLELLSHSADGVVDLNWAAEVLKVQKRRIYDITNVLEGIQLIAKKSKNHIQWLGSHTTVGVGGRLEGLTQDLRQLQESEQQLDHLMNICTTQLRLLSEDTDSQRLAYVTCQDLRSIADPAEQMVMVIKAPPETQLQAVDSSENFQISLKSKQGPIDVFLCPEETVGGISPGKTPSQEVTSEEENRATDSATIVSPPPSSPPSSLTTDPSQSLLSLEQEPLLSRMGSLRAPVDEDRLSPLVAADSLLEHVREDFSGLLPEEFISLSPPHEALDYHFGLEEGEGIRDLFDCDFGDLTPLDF
CCAAT/enhancer-binding protein beta (Homo sapiens), sequence (P17676 whole entry, looked up): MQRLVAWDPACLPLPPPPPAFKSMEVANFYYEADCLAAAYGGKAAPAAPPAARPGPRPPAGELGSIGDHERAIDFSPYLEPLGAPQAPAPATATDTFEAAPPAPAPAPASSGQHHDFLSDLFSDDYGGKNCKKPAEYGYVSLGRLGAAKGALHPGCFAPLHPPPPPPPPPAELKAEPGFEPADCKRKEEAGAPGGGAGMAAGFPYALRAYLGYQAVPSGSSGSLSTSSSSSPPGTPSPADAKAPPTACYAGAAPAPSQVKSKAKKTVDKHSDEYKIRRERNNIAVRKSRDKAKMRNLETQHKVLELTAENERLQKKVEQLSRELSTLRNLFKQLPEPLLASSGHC
Retinoic acid receptor alpha (Homo sapiens), sequence (P10276 whole entry, looked up): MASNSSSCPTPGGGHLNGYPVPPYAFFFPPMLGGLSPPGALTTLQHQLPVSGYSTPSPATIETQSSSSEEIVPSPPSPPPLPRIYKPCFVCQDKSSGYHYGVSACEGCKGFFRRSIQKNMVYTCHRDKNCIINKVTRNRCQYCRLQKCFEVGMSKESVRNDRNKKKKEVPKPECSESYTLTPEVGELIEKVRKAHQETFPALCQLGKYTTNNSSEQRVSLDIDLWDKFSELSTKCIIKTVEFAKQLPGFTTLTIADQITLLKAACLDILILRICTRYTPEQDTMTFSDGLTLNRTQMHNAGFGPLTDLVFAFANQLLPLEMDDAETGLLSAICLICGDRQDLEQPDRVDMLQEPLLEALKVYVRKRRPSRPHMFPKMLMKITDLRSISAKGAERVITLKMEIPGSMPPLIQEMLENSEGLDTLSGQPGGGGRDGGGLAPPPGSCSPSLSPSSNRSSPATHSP
Bile acid receptor (Homo sapiens), sequence (Q96RI1 whole entry, looked up): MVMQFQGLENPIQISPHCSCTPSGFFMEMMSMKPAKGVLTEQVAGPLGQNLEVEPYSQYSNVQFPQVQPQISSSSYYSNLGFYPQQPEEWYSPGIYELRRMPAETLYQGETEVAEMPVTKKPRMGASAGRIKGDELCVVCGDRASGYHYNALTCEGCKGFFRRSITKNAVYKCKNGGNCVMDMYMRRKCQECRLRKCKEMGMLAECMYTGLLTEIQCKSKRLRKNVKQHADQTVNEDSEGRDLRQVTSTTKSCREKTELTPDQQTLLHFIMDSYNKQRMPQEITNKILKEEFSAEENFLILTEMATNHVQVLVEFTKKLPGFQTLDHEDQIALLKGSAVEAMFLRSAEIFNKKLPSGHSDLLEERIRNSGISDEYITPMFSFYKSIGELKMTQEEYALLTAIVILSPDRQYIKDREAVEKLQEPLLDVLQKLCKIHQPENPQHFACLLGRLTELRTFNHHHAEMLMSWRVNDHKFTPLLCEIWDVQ

With `CC(C)C(OC(=O)c1ccccc1)C(C)(C)COC(=O)c1ccccc1` (stereo not drawn), the call in experiment [1], in experiment [2], in experiment [3], in experiment [4], in [5] and in experiment [6] was inactive. In addition, the outcome in experiment [7], in [8], in experiment [9], in [10], in experiment [11] and in [12] was inactive. The compound was called inactive in experiment [13], in [14] and in experiment [15].
Consider `CC1=NN(c2ccc(S(=O)(=O)O)cc2)C(=O)C1`, for which the result in [1], in experiment [2], in [3], in experiment [4], in [6] and in [7] was inactive. The compound was called inactive in [8], in [16], in experiment [17], in [9], in [10] and in experiment [11]. Further, the compound was classed as inactive in [12], in experiment [18], in [19], in [20] and in experiment [14].
For the compound `O=CN1CCOCC1`, the outcome in experiment [1], in [2], in experiment [3], in [4], in [5] and in experiment [6] was inactive. The result in [8], in experiment [16], in [17], in experiment [9], in experiment [11] and in experiment [12] was inactive. Besides, the outcome in [19], in experiment [20] and in experiment [13] was inactive.
Take `CC(=O)O[C@@H]1C[C@@H]2CC[C@@]1(C)C2(C)C`: the compound was called inactive in experiment [1], in [2], in experiment [3], in [4], in experiment [6] and in experiment [7]. Further, the outcome in [8], in experiment [16], in [17], in [9], in experiment [10] and in experiment [11] was inactive. For the same compound, the compound was classed as inactive in experiment [12], in experiment [18], in experiment [19], in experiment [13], in [14] and in experiment [15].
Regarding `C=COCCOCCOC=C`, the compound was called inactive in experiment [1], in [2], in experiment [3], in [4], in experiment [5] and in experiment [6]. The compound was classed as inactive in experiment [8], in experiment [16], in experiment [17], in experiment [9], in experiment [10] and in [11]. Also, the result in [12], in experiment [18], in [19], in experiment [20], in [14] and in experiment [15] was inactive.
For orientation: AC50 means the concentration giving half of the maximal activity seen. `Nc1ccc(N)c2c1C(=O)c1ccccc1C2=O`: the AC50 in [1] is 3.11 µM (active); in experiment [2], 11.3 µM (active). The compound was called inactive in [3], in [4], in experiment [6], in [7], in experiment [8] and in [16]. For the same compound, the call in experiment [17], in experiment [9], in experiment [10], in experiment [11], in experiment [12] and in [18] was inactive. Besides, the compound was classed as inactive in experiment [19], in [20], in [13], in experiment [14] and in experiment [15].
Turning to `CC(C)CCOC(=O)c1ccccc1`, the outcome in experiment [1], in [2], in [3], in [4], in experiment [6] and in [7] was inactive. Further, the result in experiment [8], in experiment [16], in experiment [17], in experiment [9], in [10] and in experiment [11] was inactive. Also, the call in [12], in experiment [18], in experiment [19], in experiment [20], in experiment [13] and in experiment [14] was inactive. The compound was classed as inactive in experiment [15].
Take `COc1ccc(CCO)cc1`: the outcome in experiment [1], in experiment [2], in experiment [3], in [4], in experiment [5] and in [6] was inactive. Further, the compound was classed as inactive in [8], in experiment [17], in experiment [9], in experiment [10], in experiment [11] and in [12]. Moreover, the call in experiment [18], in experiment [19], in [20], in experiment [13] and in experiment [14] was inactive.

For the origin of these results see PubChem BioAssay (EPA / NIEHS).
